# Experimental data: the supplement of paper PMC4466140
# B1: unnamed (peptide)
# chain: PAPPPPPRASRPTPN
# B2: unnamed (peptide)
# chain: ERPKRRAPPPVPKKP
# Legend:
# Assay in all cases: SPOT peptide array binding signal intensity (averaged, normalized) (arbitrary units (background-subtracted, floor 0; scale differs between SH3 domains)); higher = stronger binding of the SH3 domain to the peptide
# AgAbp1 = molecular target: AgAbp1
# Summary of the method: (§1)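 E. coli BL21(DE3) was used to express GST-fused SH3 domains from four yeast species, which were then purified on glutathione Sepharose. These were incubated at 10 μg/ml in TBS-based blocking buffer overnight at 4°C on cellulose membranes carrying synthetic 15-mer peptides, in which cysteines were replaced by serines. Binding signal is the replicate average of normalized, background-subtracted spot intensity, in arbitrary units that differ between domains.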
# AgBbc1 = molecular target: AgBbc1
# Summary of the method: as §1
# AgBem1-D1 = molecular target: AgBem1-D1
# Summary of the method: as §1
# AgBzz1-D1 = molecular target: AgBzz1-D1
# Summary of the method: as §1
# AgBzz1-D2 = molecular target: AgBzz1-D2
# Summary of the method: as §1
# AgCyk3 = molecular target: AgCyk3
# Summary of the method: as §1
# AgFus1 = molecular target: AgFus1
# Summary of the method: as §1
# AgHof1 = molecular target: AgHof1
# Summary of the method: as §1
# AgHse1 = molecular target: AgHse1
# Summary of the method: as §1
# AgLsb1 = molecular target: AgLsb1
# Summary of the method: as §1
# AgLsb4 = molecular target: AgLsb4
# Summary of the method: as §1
# AgMyo5 = molecular target: AgMyo5
# Summary of the method: as §1
# AgNbp2 = molecular target: AgNbp2
# Summary of the method: as §1
# AgRvs167 = molecular target: AgRvs167
# Summary of the method: as §1
# AgSho1 = molecular target: AgSho1
# Summary of the method: as §1
# AgSla1-D1-D2 = molecular target: AgSla1-D1-D2
# Summary of the method: as §1
# AgSla1-D3 = molecular target: AgSla1-D3
# Summary of the method: as §1
# CaAbp1-D1 = molecular target: CaAbp1-D1
# Summary of the method: as §1
# CaAbp1-D2 = molecular target: CaAbp1-D2
# Summary of the method: as §1
# CaBbc1 = molecular target: CaBbc1
# Summary of the method: as §1
# CaBem1-D1 = molecular target: CaBem1-D1
# Summary of the method: as §1
# CaBzz1-D1 = molecular target: CaBzz1-D1
# Summary of the method: as §1
# CaBzz1-D2 = molecular target: CaBzz1-D2
# Summary of the method: as §1
# CaCyk3 = molecular target: CaCyk3
# Summary of the method: as §1
# CaFus1 = molecular target: CaFus1
# Summary of the method: as §1
# CaHof1 = molecular target: CaHof1
# Summary of the method: as §1
# CaHse1 = molecular target: CaHse1
# Summary of the method: as §1
# CaLsb1 = molecular target: CaLsb1
# Summary of the method: as §1
# CaLsb4 = molecular target: CaLsb4
# Summary of the method: as §1
# CaMyo5 = molecular target: CaMyo5
# Summary of the method: as §1
# CaNbp2 = molecular target: CaNbp2
# Summary of the method: as §1
# CaRvs167 = molecular target: CaRvs167
# Summary of the method: as §1
# CaRvs167-3 = molecular target: CaRvs167-3
# Summary of the method: as §1
# CaSho1 = molecular target: CaSho1
# Summary of the method: as §1
# CaSla1-D1-D2 = molecular target: CaSla1-D1-D2
# Summary of the method: as §1
# CaSla1-D3 = molecular target: CaSla1-D3
# Summary of the method: as §1
# ScAbp1 = molecular target: ScAbp1
# Summary of the method: as §1
# ScBbc1 = molecular target: ScBbc1
# Summary of the method: as §1
# ScBem1-D1 = molecular target: ScBem1-D1
# Summary of the method: as §1
# ScBzz1-D1 = molecular target: ScBzz1-D1
# Summary of the method: as §1
# ScBzz1-D2 = molecular target: ScBzz1-D2
# Summary of the method: as §1
# ScCyk3 = molecular target: ScCyk3
# Summary of the method: as §1
# ScFus1 = molecular target: ScFus1
# Summary of the method: as §1
# ScHof1 = molecular target: ScHof1
# Summary of the method: as §1
# ScHse1 = molecular target: ScHse1
# Summary of the method: as §1
# ScLsb1 = molecular target: ScLsb1
# Summary of the method: as §1
# ScLsb2 = molecular target: ScLsb2
# Summary of the method: as §1
# ScLsb3 = molecular target: ScLsb3
# Summary of the method: as §1
# ScLsb4 = molecular target: ScLsb4
# Summary of the method: as §1
# ScMyo3 = molecular target: ScMyo3
# Summary of the method: as §1
# ScMyo5 = molecular target: ScMyo5
# Summary of the method: as §1
# ScNbp2 = molecular target: ScNbp2
# Summary of the method: as §1
# ScPex13 = molecular target: ScPex13
# Summary of the method: as §1
# ScRvs167 = molecular target: ScRvs167
# Summary of the method: as §1
# ScSho1 = molecular target: ScSho1
# Summary of the method: as §1
# ScSla1-D1-D2 = molecular target: ScSla1-D1-D2
# Summary of the method: as §1
# ScSla1-D3 = molecular target: ScSla1-D3
# Summary of the method: as §1
# SpAbp1-D1 = molecular target: SpAbp1-D1
# Summary of the method: as §1
# SpBbc1 = molecular target: SpBbc1
# Summary of the method: as §1
# SpBzz1-D1 = molecular target: SpBzz1-D1
# Summary of the method: as §1
# SpBzz1-D2 = molecular target: SpBzz1-D2
# Summary of the method: as §1
# SpCyk3 = molecular target: SpCyk3
# Summary of the method: as §1
# SpHof1 = molecular target: SpHof1
# Summary of the method: as §1
# SpHof1-2 = molecular target: SpHof1-2
# Summary of the method: as §1
# SpHof1-3 = molecular target: SpHof1-3
# Summary of the method: as §1
# SpHse1 = molecular target: SpHse1
# Summary of the method: as §1
# SpLsb1 = molecular target: SpLsb1
# Summary of the method: as §1
# SpLsb4 = molecular target: SpLsb4
# Summary of the method: as §1
# SpMyo1 = molecular target: SpMyo1
# Summary of the method: as §1
# SpNbp2 = molecular target: SpNbp2
# Summary of the method: as §1
# SpPex13 = molecular target: SpPex13
# Summary of the method: as §1
# SpRvs167 = molecular target: SpRvs167
# Summary of the method: as §1
# SpSla1-D1-D2 = molecular target: SpSla1-D1-D2
# Summary of the method: as §1
# SpSla1-D3 = molecular target: SpSla1-D3
# Summary of the method: as §1
binder,measurement,setting,value
B1,SPOT peptide array binding signal intensity,AgAbp1,7.5
same,SPOT peptide array binding signal intensity,AgBbc1,438
same,SPOT peptide array binding signal intensity,AgBem1-D1,19.5
same,SPOT peptide array binding signal intensity,AgBzz1-D1,57
same,SPOT peptide array binding signal intensity,AgBzz1-D2,8
same,SPOT peptide array binding signal intensity,AgCyk3,1
same,SPOT peptide array binding signal intensity,AgFus1,≤ 0
same,SPOT peptide array binding signal intensity,AgHof1,0.5
same,SPOT peptide array binding signal intensity,AgHse1,1.5
same,SPOT peptide array binding signal intensity,AgLsb1,6.5
same,SPOT peptide array binding signal intensity,AgLsb4,185
same,SPOT peptide array binding signal intensity,AgMyo5,≤ 0
same,SPOT peptide array binding signal intensity,AgNbp2,111
same,SPOT peptide array binding signal intensity,AgRvs167,34.2
same,SPOT peptide array binding signal intensity,AgSho1,≤ 0
same,SPOT peptide array binding signal intensity,AgSla1-D1-D2,3.5
same,SPOT peptide array binding signal intensity,AgSla1-D3,2
same,SPOT peptide array binding signal intensity,CaAbp1-D1,24.5
same,SPOT peptide array binding signal intensity,CaAbp1-D2,3
same,SPOT peptide array binding signal intensity,CaBbc1,657
same,SPOT peptide array binding signal intensity,CaBem1-D1,21
same,SPOT peptide array binding signal intensity,CaBzz1-D1,934
same,SPOT peptide array binding signal intensity,CaBzz1-D2,162
same,SPOT peptide array binding signal intensity,CaCyk3,21
same,SPOT peptide array binding signal intensity,CaFus1,45.5
same,SPOT peptide array binding signal intensity,CaHof1,17.5
same,SPOT peptide array binding signal intensity,CaHse1,3.5
same,SPOT peptide array binding signal intensity,CaLsb1,0.5
same,SPOT peptide array binding signal intensity,CaLsb4,939
same,SPOT peptide array binding signal intensity,CaMyo5,1.5
same,SPOT peptide array binding signal intensity,CaNbp2,39.5
same,SPOT peptide array binding signal intensity,CaRvs167,223
same,SPOT peptide array binding signal intensity,CaRvs167-3,6.25
same,SPOT peptide array binding signal intensity,CaSho1,3.5
same,SPOT peptide array binding signal intensity,CaSla1-D1-D2,242
same,SPOT peptide array binding signal intensity,CaSla1-D3,3.75
same,SPOT peptide array binding signal intensity,ScAbp1,3
same,SPOT peptide array binding signal intensity,ScBbc1,72.5
same,SPOT peptide array binding signal intensity,ScBem1-D1,2
same,SPOT peptide array binding signal intensity,ScBzz1-D1,36
same,SPOT peptide array binding signal intensity,ScBzz1-D2,24
same,SPOT peptide array binding signal intensity,ScCyk3,2
same,SPOT peptide array binding signal intensity,ScFus1,10
same,SPOT peptide array binding signal intensity,ScHof1,56.2
same,SPOT peptide array binding signal intensity,ScHse1,6
same,SPOT peptide array binding signal intensity,ScLsb1,49.2
same,SPOT peptide array binding signal intensity,ScLsb2,3.5
same,SPOT peptide array binding signal intensity,ScLsb3,1110
same,SPOT peptide array binding signal intensity,ScLsb4,394
same,SPOT peptide array binding signal intensity,ScMyo3,40.5
same,SPOT peptide array binding signal intensity,ScMyo5,22
same,SPOT peptide array binding signal intensity,ScNbp2,10.5
same,SPOT peptide array binding signal intensity,ScPex13,304
same,SPOT peptide array binding signal intensity,ScRvs167,966
same,SPOT peptide array binding signal intensity,ScSho1,45
same,SPOT peptide array binding signal intensity,ScSla1-D1-D2,565
same,SPOT peptide array binding signal intensity,ScSla1-D3,1.5
same,SPOT peptide array binding signal intensity,SpAbp1-D1,14.5
same,SPOT peptide array binding signal intensity,SpBbc1,1
same,SPOT peptide array binding signal intensity,SpBzz1-D1,208
same,SPOT peptide array binding signal intensity,SpBzz1-D2,6.5
same,SPOT peptide array binding signal intensity,SpCyk3,3
same,SPOT peptide array binding signal intensity,SpHof1,5.5
same,SPOT peptide array binding signal intensity,SpHof1-2,5.5
same,SPOT peptide array binding signal intensity,SpHof1-3,57.5
same,SPOT peptide array binding signal intensity,SpHse1,7.5
same,SPOT peptide array binding signal intensity,SpLsb1,69.5
same,SPOT peptide array binding signal intensity,SpLsb4,1170
same,SPOT peptide array binding signal intensity,SpMyo1,99.5
same,SPOT peptide array binding signal intensity,SpNbp2,29.5
same,SPOT peptide array binding signal intensity,SpPex13,2.5
same,SPOT peptide array binding signal intensity,SpRvs167,915
same,SPOT peptide array binding signal intensity,SpSla1-D1-D2,13
same,SPOT peptide array binding signal intensity,SpSla1-D3,≤ 0
B2,SPOT peptide array binding signal intensity,AgAbp1,1360
same,SPOT peptide array binding signal intensity,AgBbc1,936
same,SPOT peptide array binding signal intensity,AgBem1-D1,86.5
same,SPOT peptide array binding signal intensity,AgBzz1-D1,1350
same,SPOT peptide array binding signal intensity,AgBzz1-D2,1190
same,SPOT peptide array binding signal intensity,AgCyk3,2
same,SPOT peptide array binding signal intensity,AgFus1,3.5
same,SPOT peptide array binding signal intensity,AgHof1,124
same,SPOT peptide array binding signal intensity,AgHse1,22
same,SPOT peptide array binding signal intensity,AgLsb1,62.5
same,SPOT peptide array binding signal intensity,AgLsb4,25
same,SPOT peptide array binding signal intensity,AgMyo5,359
same,SPOT peptide array binding signal intensity,AgNbp2,292
same,SPOT peptide array binding signal intensity,AgRvs167,1.83
same,SPOT peptide array binding signal intensity,AgSho1,83
same,SPOT peptide array binding signal intensity,AgSla1-D1-D2,7
same,SPOT peptide array binding signal intensity,AgSla1-D3,140
same,SPOT peptide array binding signal intensity,CaAbp1-D1,1770
same,SPOT peptide array binding signal intensity,CaAbp1-D2,1480
same,SPOT peptide array binding signal intensity,CaBbc1,1090
same,SPOT peptide array binding signal intensity,CaBem1-D1,42.5
same,SPOT peptide array binding signal intensity,CaBzz1-D1,6780
same,SPOT peptide array binding signal intensity,CaBzz1-D2,3000
same,SPOT peptide array binding signal intensity,CaCyk3,29
same,SPOT peptide array binding signal intensity,CaFus1,30
same,SPOT peptide array binding signal intensity,CaHof1,0.5
same,SPOT peptide array binding signal intensity,CaHse1,24.8
same,SPOT peptide array binding signal intensity,CaLsb1,≤ 0
same,SPOT peptide array binding signal intensity,CaLsb4,243
same,SPOT peptide array binding signal intensity,CaMyo5,4.5
